For 40 compounds, outcome and AC50 results are on record in PubChem BioAssay (EPA / NIEHS).

Inconclusive results are not listed. Activity calls are given as the source filed them. Rule for the calls: active = hit-call score of the fitted dose curve at least 0.9, where 1 is the maximum; inconclusive = response in the unintended direction; inactive = score below 0.9.

human Vitamin D Receptor (VDR), VDR (gene 7421), sequence (P11473 whole entry, looked up, the tested form may be a part): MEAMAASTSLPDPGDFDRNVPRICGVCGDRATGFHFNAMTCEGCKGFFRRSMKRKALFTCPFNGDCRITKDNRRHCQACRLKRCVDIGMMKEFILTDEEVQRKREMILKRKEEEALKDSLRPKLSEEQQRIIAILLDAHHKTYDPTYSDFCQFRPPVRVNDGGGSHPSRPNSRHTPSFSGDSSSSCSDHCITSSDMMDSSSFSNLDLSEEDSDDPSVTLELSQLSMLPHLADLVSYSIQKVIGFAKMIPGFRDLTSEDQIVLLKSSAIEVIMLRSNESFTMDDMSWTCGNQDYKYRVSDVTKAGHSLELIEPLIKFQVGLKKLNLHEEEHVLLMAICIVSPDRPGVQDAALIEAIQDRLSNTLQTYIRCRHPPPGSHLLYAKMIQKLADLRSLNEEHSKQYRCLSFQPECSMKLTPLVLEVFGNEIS

This assay has as its target human Vitamin D Receptor (VDR), VDR (gene 7421) (UniProt P11473). Kind of assay: ATG_VDR_TRANS: Attagene TRANS-FACTORIAL HepG2 Assay for human Vitamin D Receptor (VDR) (AID 2283022). The gist of the method:
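Steps: transfect HepG2 with GAL4-UAS-driven reporter constructs; dose compounds 24 h; isolate RNA, reverse-transcribe, PCR-amplify with 6-FAM-labelled primer extension and HpaI digestion; quantify fragments by capillary electrophoresis relative to DMSO.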
As for `CC1C2CC(CC2C2CCCC(O)C2)C1(C)C` (stereo not given), the result was inactive.
As to `CCCCCCCCCCCCN1CCCCCC1=O`, the compound was classed as inactive.
On the same count and under the same terms, the entry for `O=C(CS)OCCOC(=O)CS` is “inactive”; for `Cc1ccc2c(c1)C(=O)OC2=O` it is “inactive”.
Still for that read-out and setting: then `Cc1c(Cl)cccc1[N+](=O)[O-]`, with “inactive”; and `CCCCCCC(C)Nc1ccc(Nc2ccccc2)cc1` (stereo not given), with “inactive”; and `Cc1cccc(Nc2ccccc2)c1`, with “inactive”.
As for `CC(C)CC(C)CC(O)CC(C)C` (stereo not given), the compound was classed as inactive.
As for `CC(C)NCC(O)COc1ccc(CC(N)=O)cc1` (stereo not given), the outcome was inactive.
On the same count and under the same terms, the entry for `C=C(C)[C@@H]1CC=C(C)C(=O)C1` is “inactive”; for `COC(=O)c1ccc(OC)cc1` it is “inactive”; for `COc1ccc(CCO)cc1` it is “inactive”.
The same measure, in the same setting: the entry for `C=Cc1ccc(C)cc1` is “inactive”; for `CCCCCCCCCCCCCC(=O)OCC(O)CO` (stereo not given) it is “inactive”; for `CCCCC1(COC(=O)CCC(=O)O)C(=O)N(c2ccccc2)N(c2ccccc2)C1=O` it is “inactive”.
Same read-out and setting: then `Nc1ccc(N)c2c1C(=O)c1ccccc1C2=O`, with “inactive”; and `NCCNc1cccc2ccccc12`, with “inactive”.
In the case of `C=C(C)CNCC`, the call was inactive.
Still for that read-out and setting: the entry for `CC1(C)COCN1` is “inactive”.
As for `CCOC(=O)C1OC1c1ccccc1` (stereo not given), the compound was called inactive.
`C=C(CC(=O)O)C(=O)O`: the compound was called inactive.
Still for that read-out and setting: then `C#CC(C)(O)CC(C)C` (stereo not given), with “inactive”; and `Nc1ccc2cc(S(=O)(=O)O)cc(O)c2c1N=Nc1ccccc1C(F)(F)F`, with “inactive”; and `O=C1NC2NC(=O)NC2N1` (stereo not given), with “inactive”.
With `CC(=O)O[C@@H]1CC2CCC1(C)C2(C)C` (stereo not given in full), the call was inactive.
The same measure, in the same setting: then `C[C@H]1O[C@@H](O[C@H]2[C@@H](O)C[C@H](O[C@H]3[C@@H](O)C[C@H](O[C@H]4CC[C@@]5(C)[C@H](CC[C@@H]6[C@@H]5C[C@@H](O)[C@]5(C)[C@@H](C7=CC(=O)OC7)CC[C@]65O)C4)O[C@@H]3C)O[C@@H]2C)C[C@H](O)[C@@H]1O`, with “inactive”; and `COS(=O)(=O)O`, with “inactive”; and `CC(C)(C)C1=CC(=O)C(C(C)(C)C)=CC1=O`, with “inactive”.
Still for that read-out and setting: the entry for `O=C1CCCC=CCCCCCCCCCC1` is “inactive”; for `COC(=O)Nc1ccc(Cl)c(Cl)c1` it is “inactive”.
For the compound `CCCC(C)C(O)CC` (stereo not given), the compound was classed as inactive.
Same read-out and setting: then `CCCCCCCCCCCCCCN(CCO)CCO`, with “inactive”.
On the same count and under the same terms, the entry for `C=C[Si]1(C)O[Si](C)(C=C)O[Si](C)(C=C)O[Si](C)(C=C)O1` (stereo not given) is “inactive”.
One may read the AC50 as the midpoint of the concentration-response curve, whichever way the signal moves. `C=C1CC[C@H](O)C/C1=C/C=C1\CCC[C@]2(C)[C@@H]([C@H](C)/C=C/[C@H](C)C(C)C)CC[C@@H]12`: the half-maximal activity concentration (AC50) is 3.98 µM (active).
As for `CCCSc1ccc2nc(NC(=O)OC)[nH]c2c1`, the compound was called inactive.
Still for that read-out and setting: then `C=C1C[C@]23C[C@@]1(O)CC[C@H]2[C@@]12C=C[C@H](O)[C@@](C)(C(=O)O1)[C@H]2[C@@H]3C(=O)O`, with “inactive”; and `C=Cc1ccncc1`, with “inactive”.
As to `Cc1ccc(S(=O)(=O)Oc2ccc(N=Nc3ccc(-c4ccc(N=Nc5c(O)ccc6cc(S(=O)(=O)O)cc(S(=O)(=O)O)c56)c(C)c4)cc3C)cc2)cc1`, the result was inactive.
The same measure, in the same setting: then `CCC1(C)NC(=O)NC1=O` (stereo not given), with “inactive”; and `CCc1ccc(O)cc1`, with “inactive”.
